# Measured values from ChEMBL document CHEMBL4513156, “CO-ADD screening of NCPRI (Romania) compounds”.
# Results with a measured potency or affinity are listed apart.
# Legend:
# Klebsiella pneumoniae = conditions: Concentration 32 ug.mL-1; ASSAY_TEST Inhibition of Bacterial Growth; detection method Absorption (OD600); MEDIA CAMHB; plate type 384well; NBS; CORNING #3640; time 18 hr
# Candida albicans = conditions: 32 ug/mL
# Cryptococcus neoformans = conditions: Concentration 32 ug.mL-1; ASSAY_TEST Inhibition of Fungal Growth; detection method Resazurin; Absorption (OD600-OD570); plate type 384well; NBS; CORNING #3640
SMILES,Inhibition (Klebsiella pneumoniae) [%],Inhibition (Candida albicans) [%],Inhibition (Cryptococcus neoformans) [%]
O=C(N/N=C/C[C@@H]1[C@@H](CO)[C@H](O)C[C@@H]1O)c1ccncc1,16.63,0.37,-75.19
O=C(NN=CC[C@@H]1[C@@H](/C=C/[C@@H](O)CCc2ccccc2)[C@H](OC(=O)c2ccccc2)C[C@@H]1O)c1ccncc1,14.41,5.97,-72.55
NNC(=O)c1ccncc1 [ISONIAZID],18.82,0.98,-55.93
O=C1C[C@@H]2[C@@H](C=NNC(=O)c3ccncc3)[C@@H](C[C@H]2Cl)O1,20.62,2.47,-98.94
O=C(NNC(c1ccccc1)(c1ccccc1)c1ccccc1)c1ccncc1,4.48,3.62,-75.72
CC(C)(C)[Si](C)(C)OCC1C2C[C@H]3C1[C@@H]3/C2=N/NC(=O)c1ccncc1 (stereo partly drawn),15.16,-2,-48.28
O=C(N/N=C1/C[C@H]2[C@H](CO)[C@@H]1C[C@@H]2Cl)c1ccncc1,18.7,2.15,-80.47
O=C(N/N=C1/C2C[C@H]3C(C2C(=O)O)[C@@H]13)c1ccncc1 (stereo partly drawn),8.85,0.22,-16.35
CC(C)(C)[Si](C)(C)OC[C@H]1[C@H](CC=NNC(=O)c2ccncc2)[C@H](O)C[C@@H]1O[Si](C)(C)C(C)(C)C,19.31,3.64,-64.37
O=C(NN=CC[C@@H]1[C@@H](COC2CCCCO2)[C@H](OC2CCCCO2)C[C@@H]1O)c1ccncc1 (stereo partly drawn),4.99,1.39,-44.06
O=C(N/N=C/C[C@@H]1[C@@H](/C=C/[C@@H](O)COc2ccccc2)[C@H](O)C[C@@H]1O)c1ccncc1,13.01,0.82,-89.18
O=C(N/N=C/C[C@@H]1[C@@H](/C=N/NC(=O)c2ccncc2)[C@H](O)C[C@@H]1O)c1ccncc1,9.84,0.98,-79.15
O=C(N/N=C1/C[C@@H]2[C@H](COC(c3ccccc3)(c3ccccc3)c3ccccc3)C[C@H](COC(c3ccccc3)(c3ccccc3)c3ccccc3)[C@@H]2C1)c1ccncc1,-5.52,2.84,-17.15
O=C(NN=CC[C@@H]1[C@@H](/C=C/[C@@H](O)CCc2ccccc2)[C@H](O)C[C@@H]1O)c1ccncc1,16.12,-1.24,-90.23
O=C(N/N=C/COc1cccc(Cl)c1)c1ccncc1,5.99,1.44,-88.39
O=C(N/N=C1/C[C@@H]2[C@H](C1)[C@H](OC(=O)c1ccccc1)C[C@@H]2OC(=O)c1ccccc1)c1ccncc1,10.86,16.2,-110.81
O=C(N/N=C1\CC[C@@H]2[C@H]1[C@H](OC(=O)c1ccccc1)C[C@@H]2OC(=O)c1ccccc1)c1ccncc1,13.57,12.8,-65.69
O=C(NN=CC[C@H]1[C@H](CO)[C@@H](O)C[C@H]1O)c1ccncc1,13.38,0.85,-70.97
O=C(NNC(=O)[C@@H]1C[C@H](C(=O)O)[C@@H]2CCC[C@@H]21)c1ccncc1,17.49,2.57,-51.45
O=C(NNC(=O)c1ccc([N+](=O)[O-])cc1C(=O)O)c1ccncc1,17.92,3.64,-51.18
O=C(NNC(=O)c1cccc([N+](=O)[O-])c1C(=O)O)c1ccncc1,15.09,1.9,-5.54
O=C(NN=C[C@H]1[C@H]2CC(O)OC[C@H]2C[C@H]1O)c1ccncc1 (stereo partly drawn),2.56,3.89,-80.47
O=C(N/N=C/[C@@H]1C[C@H](CO)[C@@H]2CCC[C@@H]21)c1ccncc1,17.88,0.02,-36.93
COC(=O)C[C@H]1[C@H](/C=N\NC(=O)c2ccncc2)[C@@H](O[Si](C)(C)C(C)(C)C)C[C@@H]1Cl,21.45,1.67,-101.31
O=C(N/N=C1\C[C@@H]2[C@@H](CO)[C@H]1C[C@H]2Cl)c1ccncc1,21.63,-0.38,-60.68
O=C(N/N=C/C[C@@H]1[C@@H](/C=C/[C@@H](O)COc2cccc(Cl)c2)[C@H](O)C[C@@H]1O)c1ccncc1,18.63,0.21,-81.79
